About 9,100 (2.5%) of roughly 360,000 compounds were called active. Another 4% or so got no clear call; they are omitted. What follows is part of a selection rich in actives, with near analogues and random picks from the rest. Unmarked numbers belong to inactive results. Cut-off read from the data, not from the text of the source: active = max response below about -50%; inconclusive = no clear call, values can overlap the other calls; inactive = above that.
Each compound was assayed against D(3) dopamine receptor (Homo sapiens) (UniProt P35462) (assay: qHTS of D3 Dopamine Receptor Antagonist: qHTS). Settings: D3R cells, DiscoveRx beta-arrestin luminescence, antagonist mode; stronger effect = lower value.
Sequence of D(3) dopamine receptor (Homo sapiens) (P35462 whole entry, looked up): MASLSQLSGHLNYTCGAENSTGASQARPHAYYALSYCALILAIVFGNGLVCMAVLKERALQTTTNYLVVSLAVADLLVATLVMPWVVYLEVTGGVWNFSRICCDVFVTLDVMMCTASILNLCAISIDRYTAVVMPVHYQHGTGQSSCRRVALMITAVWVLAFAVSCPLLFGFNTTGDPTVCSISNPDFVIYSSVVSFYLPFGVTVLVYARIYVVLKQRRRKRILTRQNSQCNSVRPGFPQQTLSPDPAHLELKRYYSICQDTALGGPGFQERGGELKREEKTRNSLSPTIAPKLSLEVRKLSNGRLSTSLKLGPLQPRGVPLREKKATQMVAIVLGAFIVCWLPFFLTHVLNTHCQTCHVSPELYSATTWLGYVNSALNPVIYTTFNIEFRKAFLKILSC
Outline: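 Cells expressing the human receptor were seeded at 1500 cells/well, incubated overnight at 37 degrees C in 5% CO2, then exposed to library compounds with dopamine controls for 90 minutes at 37 degrees C before luminescent detection.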
% is set by controls: 0 for no effect and ±100 for the full control effect.

Row | Structure (SMILES) | max response, negative = inhibition
1 | CC1Cc2ccccc2N1S(=O)(=O)c1cccc(C(=O)NCC(c2ccco2)N2CCCC2)c1 (stereo unspecified) | -17.2%
2 | S=C(NN=C1CCN(Cc2ccccc2)CC1)NC1CCCCC1 | -1.61%
3 | NC(=O)c1ccc(NC(=O)COC(=O)c2ccc([N+](=O)[O-])cc2)cc1 | -15.1%
4 | O=C(CC1NCCc2ccccc21)Nc1cccc(Cl)c1 (stereo unspecified) | -95.5% (active)
5 | CCCOc1ccc(C2C(C(=O)c3ccc(C)o3)=C(O)C(=O)N2CCCn2ccnc2)cc1 (stereo unspecified) | -63.3% (active)
6 | CN(C)Cc1ccccc1C1(O)c2ccccc2CSc2ccccc21 (stereo unspecified) | -12.3%
7 | Cc1ccc2c(c1)C1CN(C)CCC1N2C(=S)Nc1ccc(OC(F)F)cc1 (stereo unspecified) | -6.37%
8 | COc1ccc(OC)c(NC(=O)C2CCCN2S(=O)(=O)c2ccc3c(c2)CC(C)N3C(C)=O)c1 (stereo unspecified) | -11.1%
9 | COc1ccc(C(=O)NCC[N+](C)(C)C)cc1 | 7.47%
10 | Cc1cc(=O)oc(C)c1C(=O)NC1CC(C)(C)NC(C)(C)C1 | -75.7% (active)
11 | CCCCN(CC)CCCNC(=O)CS(=O)(=O)Cc1nc(-c2cccc(OC)c2)oc1C | -50.9% (active)
12 | COc1ccc(NC(=O)C2CCC(CNC(=O)[C@@H]3Cc4ccccc4CN3)CC2)cc1 (stereo partly specified) | -8.86%
13 | Cc1ccc(CNC(=O)Nc2nnc([C@H]3C[C@H](O)[C@@H](CO)O3)s2)cc1 | 10.5%
14 | CC(C)C[C@H]1CNC(=S)N1C[C@H]1CCCN1C[C@H](Cc1ccc(O)cc1)N1C[C@H](Cc2ccc(O)cc2)N(CC2CCCCC2)C1=S | 4.99%
15 | O=C1c2cccc3cc(Br)cc(c23)C(=O)N1Nc1ccccc1 | -62.9% (active)
16 | COc1ccc(Cl)cc1NC(=O)C(C)N1CCc2ccccc21 (stereo unspecified) | -7.48%
17 | CCOC(=O)C1=CCC(c2ccc(F)cc2)N(S(=O)(=O)c2ccc(C)cc2)C1 (stereo unspecified) | -25.7%
18 | Cc1ccc(Cn2c(C)c(C(=O)NCc3ccccc3C(F)(F)F)sc2=O)cc1 | 11.8%
19 | CCOc1ccccc1NC(=O)c1cc(S(=O)(=O)N2CCC3(CC2)OCCO3)ccc1F | -83.8% (active)
20 | CCCOc1ccc(F)cc1-c1cc(C(=O)NCc2ccc(F)cc2)[nH]n1 | -2.32%
21 | C=CCN1CCN(c2ccncc2S(=O)(=O)N2CCN(C)CC2)CC1 | 26.6%
22 | C[C@H]1NS(=O)(=O)c2cc(Cl)ccc2O[C@@H]1c1ccccc1 | -18.7%

Row | Structure (SMILES) | max response, negative = inhibition
23 | O=C(Nc1cc(S(=O)(=O)Nc2ccc(Cl)cc2)ccc1O)c1ccc(F)cc1F | -59.6% (active)
24 | COc1ccc([C@@H]2[C@@H]3C(=O)N(C(C)(C)C)C(=O)[C@@H]3[C@]3(Cc4ccccc4)C(=O)N(c4cccc(Br)c4)C(=O)N23)cc1 | 8.03%
25 | CC(C)(C)C(=O)NNC(=O)c1ccc(Oc2cc(Cl)cc(Cl)c2)o1 | 19.5%
26 | Clc1cccc(Cl)c1OCCOCCNCc1ccccc1 | 43.5%
27 | CCCNC(=O)C1(C)CCN(C(=O)c2cc(F)ccc2C)C1 (stereo unspecified) | -11.8%
28 | COc1ccc(CCNS(=O)(=O)c2cccc([N+](=O)[O-])c2)cc1 | -20.3%
29 | C=CCNC(=S)N1CCc2[nH]c3ccccc3c2C1 | -14.7%
30 | O=C(c1cc2ccccc2o1)N1CCN(S(=O)(=O)c2ccc(Cl)s2)CC1 | -0.155%
31 | Cc1ccc(NC(=O)C2CCCN2S(=O)(=O)c2cccc3cccnc23)c(C)c1 (stereo unspecified) | 9.44%
32 | Cc1ccc(Cc2cnc(N)s2)o1 | -53.2% (active)
33 | COc1ccc(C(=O)N2CCC(C(=O)Nc3ccc(C)cc3)CC2)cc1 | 9.09%
34 | O=C(Nc1cc(S(=O)(=O)N2CCOCC2)ccc1Cl)c1cc(=O)c2ccccc2o1 | 17%
35 | O=C(NCC1CCN(Cc2ccccc2Cl)CC1)Nc1cccc(Cl)c1 | -29.8%
36 | O=C1NC[C@H](Cc2ccc(O)cc2)N(C[C@@H]2CCCN2C[C@H](Cc2ccccc2)N2C[C@H](Cc3ccccc3)N(CC3CCCCC3)C(=O)C2=O)C1=O | 8.41%
37 | Cc1ccc2cc(/C=N/Nc3ccc(C(=O)O)cc3)c(Cl)nc2c1 | 13.3%
38 | C#CCOCCOCCOCCNc1nc(N2CCN(C(=O)CCCCCCCCCCNC(=O)[C@H]([C@@H](C)CC)n3cc(CCCCN=C(N)N)nn3)CC2)nc(N2CCN(C(=O)CCCCCCCCCCNC(=O)[C@H](CO)n3cc(CCCSC)nn3)CC2)n1 | -60.9% (active)
39 | Cc1ccc(C(C)(C)C)c(OCCCCN2CCCC2)c1 | -80.6% (active)
40 | CCOC(=O)c1[nH]c2ccc(OC)cc2c1NC(=O)CCN1CCN(Cc2ccccc2)CC1 | -54.8% (active)
41 | Cc1ccc(C(O)c2ncc(-c3ccccc3F)[nH]2)cc1F (stereo unspecified) | -0.345%
42 | CCOc1cc(/C=N/NC(=O)c2ccncc2)cc(Br)c1O | 2.27%
43 | N#CCCn1cnc2ccccc21 | -1.87%
44 | CCCCCCCCN1C(=O)[C@H](CC(=O)NCc2cccc3ccccc23)C[C@@]2(C(=O)OC)CCCCC=C12 | 10.6%

Row | Structure (SMILES) | max response, negative = inhibition
45 | O=C(Nc1ccc(C2CC2(Cl)Cl)cc1)c1cccc([N+](=O)[O-])c1 (stereo unspecified) | -14.6%
46 | COc1cc(C(=O)NCC(c2ccco2)N2CCCC2)ccc1OCc1ccccc1 (stereo unspecified) | 4.86%
47 | CCCCc1ccc(S(=O)(=O)NC(=O)C2(C)CCN2C(=O)c2ccccc2)cc1 (stereo unspecified) | 0.751%
48 | CCC(=O)N1CCC(C)(C(=O)Nc2cc(OC)c(OC)c(OC)c2)C1 (stereo unspecified) | 16.4%
49 | O=C(Nc1sc2c(c1C(=O)O)CCC2)c1ccccc1F | -1.53%
50 | O=C(N/N=C/c1ccoc1)c1ccc(Cl)cc1Cl | 9.92%
51 | CCCCCc1c(-c2ccc(OC)c(OC)c2)ncn1CCc1ccccc1OC | -3.21%
52 | COC(=O)[C@]12CCCCC=C1N(Cc1cccc3ccccc13)C(=O)[C@H](CC(=O)N1CCOCC1)C2 | -10.3%
53 | COCCCNCCOCCOc1ccc(Cl)cc1Br | -97.1% (active)
54 | CC(C)NS(=O)(=O)c1ccc(NC(=O)c2cccnc2)cc1 | 0%
55 | COc1ccc(NS(=O)(=O)c2ccc(Oc3c(C#N)cccc3C#N)cc2)cc1 | 0.938%
56 | O=C(CSC(=S)N1CCOCC1)c1ccccc1 | -4.48%
57 | CCOCCCNCc1ccc(OCc2ccc(F)cc2)c(OC)c1 | 13.1%
58 | Cc1ccccc1-c1n[nH]c(=S)n1/N=C/c1ccc(-c2ccccc2Br)o1 | -16.9%
59 | COc1cc(C=NC2CCCCC2)ccc1O | 22%
60 | CCCCCCN1C[C@@H](O)[C@H](n2cc(COC(=O)c3ccccc3)nn2)C[C@@H]1c1ccc(Cl)cc1 | 3.45%
61 | Cc1ccc(-c2ccc(/C=C(\C#N)C(N)=S)o2)c([N+](=O)[O-])c1 | -5.05%
62 | C[C@@H]1CCCCO[C@H](CN(C)Cc2ccccc2)[C@@H](C)CN([C@H](C)CO)C(=O)c2cc(NS(=O)(=O)c3ccc(Cl)cc3)ccc2O1 | -0.783%
63 | OC(c1cc(Cl)cc(Cl)c1)c1ncc(-c2ccccc2C(F)(F)F)[nH]1 (stereo unspecified) | 2.77%
64 | C#CCNC(=O)C[C@@H]1C[C@@]2(C(=O)OCC)CCCC=C2N(Cc2ccco2)C1=O | 5.5%
65 | Cc1c(C(=O)NC(C)C2CC3CCC2C3)cccc1[N+](=O)[O-] (stereo unspecified) | 10.2%
66 | Cc1nc2c(OCc3cccc(Cl)c3)cccn2c1N(C)CC1CC1 | -0.943%

Row | Structure (SMILES) | max response, negative = inhibition
67 | O=C(/C=C/NNC(=O)c1cccc(Br)c1)c1ccccc1 | 0%
68 | CCc1nc2c(OCCOc3ccccc3)cccn2c1N(C)C(=O)c1cccs1 | -19.8%
69 | CCOc1ccc(NC(=O)N2CCN(CC)CC2)cc1 | 6.64%
70 | COc1cc(C(=O)CCc2ccc3c(c2)OCO3)cc(OC)c1OC | -2.22%
71 | S=c1[nH]nc(-c2ccc(Cl)cc2)n1CC1CCCO1 (stereo unspecified) | -72% (active)
72 | O=c1[nH]c2ccccc2n1C1CCN(CCOc2ccccc2)CC1 | -110% (active)
73 | O=C1CC2(CCCC2)Oc2ccc(Cl)cc21 | 0%
74 | O=C(Nc1cc(Br)ccc1F)c1nc[nH]c1C(=O)NCc1ccccc1 | -14.4%
75 | COc1ccc(NC(=O)c2sc(=O)n(Cc3ccc(S(=O)(=O)N(C)C)cc3)c2C)cc1 | 14.5%
76 | Cn1c(Cc2cccc3ccccc23)nnc1SCC(=O)N1CCN(c2cccc(Cl)c2)CC1 | 0%
77 | COc1ccccc1CNC(=O)c1cc(-c2cc(Cl)ccc2C)n[nH]1 | 3%
78 | COc1ccc(CNC(=O)CN2CCC(n3nnc4cc(F)ccc43)CC2)cc1 | -83.8% (active)
79 | COc1ccc(C(=O)O)cc1S(=O)(=O)NC1CCN(Cc2ccccc2)CC1 | 8.04%
80 | Cc1cccc(C)c1NC(=O)CSc1nc2c([nH]1)c(=O)n(C)c(=O)n2C | -7.1%
81 | Cc1ccccc1N1CCN(S(=O)(=O)c2ccc3ccccc3c2)CC1 | -28.5%
82 | CCOC(=O)C(C)n1cnc2c(nnn2-c2cccc(OC)c2)c1=O (stereo unspecified) | -57.8% (active)
83 | O=C(CCn1c(=O)[nH]c2ccccc2c1=O)NCCCN1CCN(c2cccc(Cl)c2)CC1 | -71.4% (active)
84 | Cc1ccc(NC(=O)CSc2sc3c(O)cc(=O)[nH]c3c2C#N)cc1C | 12.7%
85 | CNC[C@H]1OCc2cnnn2CCCC(=O)N([C@H](C)CO)C[C@@H]1C | 11.4%
86 | COc1ccc2c(c1)CCCO[C@]21O[C@H](CCO)C[C@H](O)[C@H]1O | -5.1%

From PubChem BioAssay AID652054 (National Center for Advancing Translational Sciences (NCATS), 2013)
